Reference: PubChem BioAssay (Tox21)
Results filed as inconclusive are left out. Active and inactive are the calls of the source. Unless noted, calls come from the whole dose curve; as a rule, active = well fitted curve in the direction sought with a large enough effect in the repeat runs; inconclusive = weak or mixed curves; inactive = no such curve, though single readings can be large; an effect the other way counts as inactive or inconclusive.

How the values were obtained:
[1] = qHTS assay to identify small molecule agonists of H2AX (AID 1224845; active = well fitted activation curve with a large enough effect in the signal ratio in the repeat runs, not every such curve was filed as active; the % refers to the signal ratio; note: potency is the fitted concentration of half-maximal effect)
Summary of the method: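 Phospho-H2AX Ser139 measured by HTRF (ex 320 nm; em 665 and 620 nm) after 24 hr antibody incubation. Compounds, 15 concentrations, 0.76% DMSO, were applied to CHO-K1 cells for 3hr at 37C before lysis.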

[2] = qHTS assay to identify small molecule agonists of the hypoxia (HIF-1) signaling pathway (AID 1224846; active = well fitted activation curve with a large enough effect in the signal ratio in the repeat runs, not every such curve was filed as active; the % refers to the signal ratio; note: % is set by controls: 0 for no effect and ±100 for the full control effect)
Summary of the method: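 Cell line: CellSensor HRE-bla ME-180; 2,000 cells/well; 0.5% dialyzed FBS; 5 h preincubation; DMSO compound pin transfer; 17 h, 37C, 5% CO2; CCF4-AM added; bla FRET signal scored for activation.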

[3] = qHTS assay to identify small molecule agonists of H2AX - cell viability counter screen (AID 1224847; calls by dose curve; note: nearly all actives have a fitted effect of over 30% in size; note: potency is the fitted concentration of half-maximal effect)
Summary of the method: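 Viability of CHO-K1 (wild type) cells after 3 hr compound exposure was measured by CellTiter-Glo luminescence.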

[4] = qHTS assay to identify small molecule agonists of the estrogen related receptor (ERR) signaling pathway from Tox21 library (AID 1224849; calls by dose curve; note: % is set by controls: 0 for no effect and ±100 for the full control effect; nearly all actives have a fitted effect of over 15% in size); conditions: ERR reporter cell line, ONE-Glo luciferase, 18 h; at 92.4 µM (top of the series) unless noted
Summary of the method: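 ERR cells, 6 h pre-incubation 37 C/5% CO2; cpd in DMSO pinned; 18 h 37 C; ONE-Glo added, 30 min RT; luminescence read. Agonist mode, qHTS.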

[5] = qHTS RealTime-Glo MT Cell Viability Assay in HepG2 cells - 24 hour (AID 1224867); note: % is set by controls: 0 for no effect and ±100 for the full control effect; nearly all actives have a fitted effect of over 50% in size
Summary of the method: (§1)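 HepG2 cells were seeded at 600 cells/well together with NanoLuc luciferase and a cell-permeant prosubstrate, preincubated 5 h at 37 C/5% CO2, then pin-dosed with compounds in DMSO. Nonlytic luminescence from viable cells was read at each time point.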

[6] = A CellTox Green Cytotoxicity Assay to monitor cytotoxicity in HEK293 cells - 0 hour (AID 1224869); note: % is set by controls: 0 for no effect and ±100 for the full control effect; nearly all actives have a fitted effect of over 50% in size
Summary of the method: (§2)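 Nonlytic real-time cytotoxicity: HEK293 + CellTox Green reagent plated, 5 h preincubation, pintool compound addition (23 nL in DMSO), 37 C for 40 h, fluorescence measured at successive time points.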

[7] = qHTS RealTime-Glo MT Cell Viability Assay in HepG2 cells - 40 hour (AID 1224870); note: nearly all actives have a fitted effect of over 50% in size; note: potency is the fitted concentration of half-maximal effect
Summary of the method: (§3)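 Real-time viability: cells seeded at 600 per well together with NanoLuc and cell-permeant prosubstrate, compounds added after 5 h incubation. Luminescence tracked at 0, 8, 16, 24, 32 and 40 h of exposure.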

[8] = A CellTox Green Cytotoxicity Assay to monitor cytotoxicity in HEK293 cells - 40 hour (AID 1224871); note: nearly all actives have a fitted effect of over 45% in size; note: potency is the fitted concentration of half-maximal effect
Summary of the method: as §2

[9] = qHTS RealTime-Glo MT Cell Viability Assay in HEK293 cells - 16 hour (AID 1224872); note: nearly all actives have a fitted effect of over 50% in size; note: potency is the fitted concentration of half-maximal effect
Summary of the method: (§4)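 HEK293 cells were seeded at 600 cells/well together with NanoLuc luciferase and cell-permeant prosubstrate, preincubated 5 h at 37 C/5% CO2, then given compound in DMSO by pintool. Luminescence from viable-cell prosubstrate reduction was read repeatedly over 40 h.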

[10] = qHTS RealTime-Glo MT Cell Viability Assay in HepG2 cells - 8 hour (AID 1224873); note: % is set by controls: 0 for no effect and ±100 for the full control effect; nearly all actives have a fitted effect of over 55% in size
Summary of the method: as §3

[11] = A CellTox Green Cytotoxicity Assay to monitor cytotoxicity in HEK293 cells - 24 hour (AID 1224875); note: % is set by controls: 0 for no effect and ±100 for the full control effect; nearly all actives have a fitted effect of over 45% in size
Summary of the method: as §2

[12] = A CellTox Green Cytotoxicity Assay to monitor cytotoxicity in HepG2 cells - 16 hour (AID 1224876); note: % is set by controls: 0 for no effect and ±100 for the full control effect; nearly all actives have a fitted effect of over 45% in size
Summary of the method: (§5)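 Read-out is fluorescence of a cyanine dye excluded from live cells that stains DNA of dead HepG2 cells, with signal proportional to cytotoxicity. Plates were read at 0, 8, 16, 24, 32 and 40 h after compound addition.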

[13] = qHTS RealTime-Glo MT Cell Viability Assay in HepG2 cells - 32 hour (AID 1224877); note: nearly all actives have a fitted effect of over 55% in size; note: potency is the fitted concentration of half-maximal effect
Summary of the method: as §1

[14] = A CellTox Green Cytotoxicity Assay to monitor cytotoxicity in HepG2 cells - 24 hour (AID 1224878); note: % is set by controls: 0 for no effect and ±100 for the full control effect; nearly all actives have a fitted effect of over 45% in size
Summary of the method: as §5

[15] = A CellTox Green Cytotoxicity Assay to monitor cytotoxicity in HepG2 cells - 40 hour (AID 1224879); note: nearly all actives have a fitted effect of over 40% in size; note: potency is the fitted concentration of half-maximal effect
Summary of the method: as §5

[16] = qHTS assay to identify small molecule agonists of the hypoxia (HIF-1) signaling pathway - cell viability counter screen (AID 1224844; calls by dose curve; note: nearly all actives have a fitted effect of over 50% in size; note: potency is the fitted concentration of half-maximal effect)
Summary of the method: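 ME-180 HRE-bla cells, 2,000/well, 0.5% dialyzed FBS; 5 hr settle, 17 hr compound at 37C/5% CO2; CCF4-AM reporter read first, then CellTiter-Glo luminescence after 30 min RT.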

[17] = qHTS assay to identify small molecule antagonists of the estrogen related receptor (ERR) signaling pathway from Tox21 library (AID 1224848)
Summary of the method: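 Reading was by luminescence 30 min after ONE-Glo addition. Before that, ERR cells at 2,000 per well had rested 6 h at 37 C/5% CO2 and then received pin-tooled compounds in DMSO for 18 h at 37 C.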

[18] = qHTS RealTime-Glo MT Cell Viability Assay in HEK293 cells - 32 hour (AID 1224868); note: nearly all actives have a fitted effect of over 50% in size; note: potency is the fitted concentration of half-maximal effect
Summary of the method: as §4

[19] = qHTS RealTime-Glo MT Cell Viability Assay in HEK293 cells - 40 hour (AID 1224874); conditions: RealTime-Glo luminescence; max response: active compounds read low; note: nearly all actives have a fitted effect of over 50% in size; note: potency is the fitted concentration of half-maximal effect; for max response: % is set by controls: 0 for no effect and ±100 for the full control effect
Summary of the method: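 Cells were seeded together with NanoLuc luciferase and a prosubstrate that viable cells reduce to a luciferase substrate. After a 5 h incubation at 37 C/5% CO2, compounds were added and luminescence was measured repeatedly during 40 h of treatment.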

CC(C)(C)C(=O)C(Oc1ccc(Cl)cc1)n1ccnc1 (centres undefined)
inactive: Potency [1] | outcome [2] | Potency [3] | activity change, positive = activation [4] -21.7% [at 42.5 µM] | Potency [5] | Potency [6] | Potency [7] | Potency [8] | Potency [9] | Potency [10] | Potency [11] | Potency [12] | Potency [13] | Potency [14] | Potency [15]

CC(C)(C)CC(C)(C)c1ccc(OCCO)cc1
active: Potency [3] 100 µM | Potency [17] 3.83 µM | Potency [18] 5.46 µM | Potency [8] 48.7 µM | Potency [9] 6.88 µM
inactive: Potency [16] | Potency [1] | Potency [6] | Potency [7] | Potency [10] | Potency [12] | Potency [13] | Potency [14] | Potency [15]

CC1=C(/C=C/C(C)=C\C=C\C(C)=C\C(=O)O)C(C)(C)CCC1
active: Potency [16] 49 µM | Potency [8] 49 µM
inactive: Potency [3] | Potency [18] | Potency [6] | Potency [7] | Potency [9] | Potency [10] | max response [19] -21.3% | Potency [12] | Potency [14]

Brc1cc(-c2ccc(Br)c(Br)c2Br)cc(Br)c1Br
inactive: Potency [16] | outcome [2] | Potency [3] | Potency [5] | Potency [18] | Potency [6] | Potency [7] | Potency [8] | Potency [9] | Potency [10] | max response [19] 4.87% | Potency [12] | Potency [13] | Potency [14] | Potency [15]

CCC(C)=O
inactive: Potency [16] | outcome [2] | Potency [3] | Potency [5] | Potency [18] | Potency [6] | Potency [7] | Potency [8] | Potency [9] | Potency [10] | max response [19] 15.5% | Potency [11] | Potency [12] | Potency [13] | Potency [14] | Potency [15]

CCCCC(=O)O[C@]1(C(=O)CO)[C@@H](C)C[C@H]2[C@@H]3CCC4=CC(=O)C=C[C@]4(C)[C@@]3(F)[C@@H](O)C[C@@]21C
active: Potency [16] 34.7 µM | Potency [1] 113 µM | Potency [8] 54.9 µM
inactive: outcome [2] | activity change, positive = activation [4] -45.4% | Potency [6] | Potency [7] | Potency [11] | Potency [12] | Potency [13] | Potency [14] | Potency [15]

CCC1(C)CC(=O)NC1=O (centres undefined)
inactive: Potency [16] | Potency [1] | Potency [5] | Potency [18] | Potency [6] | Potency [7] | Potency [8] | Potency [9] | Potency [10] | max response [19] 1.67% | Potency [12] | Potency [13] | Potency [14] | Potency [15]

Nc1c(I)cc(I)c(C(=O)N(CCC(=O)O)c2ccccc2)c1I
inactive: Potency [16] | Potency [1] | outcome [2] | Potency [5] | Potency [18] | Potency [6] | Potency [7] | Potency [8] | Potency [9] | Potency [10] | max response [19] -10.8% | Potency [11] | Potency [12] | Potency [13] | Potency [14] | Potency [15]

CCNC(=O)N1CCN(CCCC(c2ccc(F)cc2)c2ccc(F)cc2)CC1
active: Potency [18] 16.9 µM | Potency [9] 16.9 µM | Potency [19] 16.9 µM | Potency [15] 21.3 µM
inactive: Potency [16] | Potency [1] | Potency [5] | Potency [6] | Potency [7] | Potency [8] | Potency [10] | Potency [11] | Potency [12] | Potency [13]

COc1ccccc1N=Nc1c(S(=O)(=O)O)cc2cc(S(=O)(=O)O)cc(NC(C)=O)c2c1O
active: Potency [3] 42.3 µM
inactive: Potency [16] | outcome [2] | Potency [5] | Potency [18] | Potency [6] | Potency [7] | Potency [9] | Potency [10] | max response [19] 1.04% | Potency [11] | Potency [12] | Potency [13] | Potency [14] | Potency [15]

CC(C)C(OC(=O)c1ccccc1)C(C)(C)COC(=O)c1ccccc1 (centres undefined)
inactive: Potency [16] | Potency [1] | outcome [2] | Potency [5] | Potency [18] | Potency [6] | Potency [7] | Potency [8] | Potency [10] | Potency [11] | Potency [12] | Potency [14] | Potency [15]

COCCOC(=O)C1=C(C)NC(C)=C(C(=O)OC/C=C/c2ccccc2)C1c1cccc([N+](=O)[O-])c1 (centres undefined)
active: Potency [17] 7.5 µM
inactive: Potency [16] | Potency [1] | activity change, positive = activation [4] -61.8% [at 42.5 µM] | Potency [6] | Potency [7] | Potency [8] | Potency [9] | Potency [11] | Potency [12] | Potency [14] | Potency [15]

NC(=O)Cn1c(=O)cc(CCN2CCN(c3nccc4sccc34)CC2)c2ccc(F)cc21
inactive: Potency [16] | Potency [1] | outcome [2] | activity change, positive = activation [4] -34.9% | Potency [6] | Potency [7] | Potency [11] | Potency [12] | Potency [14] | Potency [15]
active: Potency [17] 54.5 µM | Potency [18] 43.6 µM | Potency [9] 49 µM | Potency [19] 43.6 µM

CCCCC1C(=O)N(c2ccccc2)N(c2ccc(O)cc2)C1=O (centres undefined)
active: Potency [17] 21.1 µM | Potency [7] 23.9 µM | Potency [13] 16.9 µM | Potency [15] 10.7 µM
inactive: outcome [2] | activity change, positive = activation [4] -65.4% [at 42.5 µM] | Potency [6] | Potency [10]
